About 2,200 (3.4%) of roughly 64,000 compounds were called active.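 Rule for the calls: active = calcium fluorescence response, raw or row-and-column corrected B-score, differing from the plate sample mean either way at a set confidence level, mostly lower; inactive = the rest.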 The list comes from a sample in which actives are over-represented; it also holds similar structures and randomly drawn compounds.

Chain of Muscarinic acetylcholine receptor M1 (Rattus norvegicus) (P08482 whole entry, looked up): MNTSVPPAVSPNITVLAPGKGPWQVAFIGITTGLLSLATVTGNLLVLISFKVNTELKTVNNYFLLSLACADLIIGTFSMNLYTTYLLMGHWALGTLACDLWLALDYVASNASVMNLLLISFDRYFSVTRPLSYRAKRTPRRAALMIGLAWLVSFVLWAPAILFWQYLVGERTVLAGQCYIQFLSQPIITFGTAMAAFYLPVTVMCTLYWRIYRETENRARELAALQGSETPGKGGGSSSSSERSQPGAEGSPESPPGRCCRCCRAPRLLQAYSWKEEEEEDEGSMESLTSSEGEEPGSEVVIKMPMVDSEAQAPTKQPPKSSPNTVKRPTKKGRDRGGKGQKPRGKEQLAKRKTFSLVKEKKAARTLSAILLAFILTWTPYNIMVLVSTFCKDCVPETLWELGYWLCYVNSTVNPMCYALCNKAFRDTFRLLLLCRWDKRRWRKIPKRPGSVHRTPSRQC

This test concerns the target Muscarinic acetylcholine receptor M1 (Rattus norvegicus) (UniProt P08482). The test can be described thus: antagonists of rat M1 muscarinic receptor (AID 628). Particulars: CHO-M1 cells, Fluo-4 calcium, ACh EC80 antagonist mode; at 10 µM; active compounds read low.
As for `CCOC(=O)CNC(=O)CSc1nnnn1-c1cc(C)ccc1C`, the B-score is 0.408 (inactive). The same measure for `Cc1ccc(S(=O)(=O)Nc2ccc3ncccc3c2)cc1`: -3.27 (active).

With `CCOC(=O)CCc1c(C)c(C#N)c2[nH]c3ccccc3n2c1=O`, the B-score was -0.0991 (inactive). The same measure for `O=C(c1ccco1)N1CCN(c2cccc(Cl)c2)CC1`: -0.702 (inactive); for `CCCC(=O)Nc1ccccc1N1CCN(C(=O)c2ccccc2)CC1`: 0.0711 (inactive); for `CCCCOC(=O)c1[nH]c(C)c(C(=O)OC)c1C`: 1.78 (active). Then `CCOC(=O)C1(C(F)(F)F)N=C(N(C)C)OC(N(C)C)=N1`, with 0.0434 (inactive); and `O=C1CCCC2=C1C(c1cccs1)n1nc(SCc3ccccc3)nc1N2` (stereo unspecified), with 1.97 (inactive). For the molecule `N#CC1=C(N)Oc2n[nH]c(CSc3ccccc3)c2C12C(=O)Nc1ccccc12` (stereo unspecified), the B-score was 2.72 (active). Then `O=C(O)CN(Cc1ccco1)S(=O)(=O)c1ccccc1`, with 0.346 (inactive); and `O=C(CSc1nc2ccccc2o1)N1CCN(c2ccc(Cl)cc2)CC1`, with -0.0538 (inactive). As for `COc1ccc(CCNC(=O)CCCCn2c(=O)[nH]c3ccccc3c2=O)cc1OC`, the B-score is -0.359 (inactive). Then `CN(CC(=O)NC1CCCCC1)S(=O)(=O)c1cccc2cccnc12`, with -0.865 (inactive). Then `CC(C)CNS(=O)(=O)c1ccc(OCC(=O)Nc2ccc3c(c2)OCO3)c(Cl)c1`, with 0.138 (inactive). Consider `COC(=O)COc1ccc2oc(=O)cc(C)c2c1`, for which the B-score was 0.286 (inactive). Then `COc1ccc(N2CCN(Cc3cc(=O)oc4ccc5ccccc5c34)CC2)cc1`, with 0.836 (inactive); and `Cc1ccc(-c2ccc(=O)n(CC(=O)NCCCN3CCCCC3)n2)cc1`, with -0.074 (inactive); and `CC12CN(Cc3ccccc3)CC(C)(CN(Cc3ccccc3)C1)C2=NO`, with -8.41 (active). The same measure for `Cc1ccccc1OCC(=O)Nc1ccc(N2CCN(C(=O)C(C)C)CC2)c(Cl)c1`: -1.61 (inactive); for `CC(=O)Nc1ccc(-c2cn3cccnc3n2)cc1`: -0.0342 (inactive); for `CC(C)(C)n1nnc(CCc2nnn(C(C)(C)C)n2)n1`: 0.866 (inactive). In the case of `CCCCNc1nc2c(c(=O)n(C)c(=O)n2C)n1Cc1cccc(OC)c1`, the B-score is -0.0697 (inactive). As to `CCOc1ccccc1C(=O)NCCCn1ccnc1`, the B-score was -0.947 (active).

As for `CCOC(=O)c1c(NC(=O)CSc2nnc(C)c(=O)[nH]2)sc2c1CCC2`, the B-score was 0.293 (inactive).

For `COC(=O)c1cn(-c2ccccc2)nc1-c1cccnc1`, the B-score is -0.00204 (inactive). The same measure for `COc1ccc(S(=O)(=O)Nc2ccc3c(c2)OCO3)cc1Cl`: -4.67 (active); for `CN(C)CCSc1nc(N)c2c3c(sc2n1)COC(C)(C)C3`: 0.0678 (inactive). Then `Cc1cc(N2C(=O)C(=O)/C(=C(/O)c3ccc(Cl)cc3)C2c2cccc(Br)c2)no1` (stereo unspecified), with 0.0445 (inactive); and `Cc1ccc(C)c(NC(=O)CSc2nnc(Cc3cccn3C)n2-c2ccc(F)cc2)c1`, with 0.873 (inactive). Then `COC(=O)c1cc(NC2c3ccccc3C(=O)N2c2ccc(Cl)cn2)cc(C(=O)OC)c1` (stereo unspecified), with 0.743 (inactive); and `OC1CN=C2Sc3ccccc3N2C1` (stereo unspecified), with -0.000781 (inactive).

Regarding `CC(=O)Nc1ccc(NC(=O)CN2CCCC(C)C2)c(Cl)c1` (stereo unspecified), the B-score was -1.15 (inactive). The same measure for `CC(NC(=O)Nc1ccccc1)c1ccccc1` (stereo unspecified): 0.2 (inactive); for `CCCCN(CCCC)C(=O)CCS(=O)(=O)c1ccc2c(c1)n(C)c(=O)c(=O)n2C`: -3.55 (active); for `COc1ccccc1Nc1ncc(C(C)=O)c(C)n1`: -0.0613 (inactive). Take `CCOc1cc(C)c(Cl)cc1S(=O)(=O)n1nnc2ccccc21`: the B-score was 0.583 (inactive). The same measure for `CC(C)(C)NC(=O)C(c1ccco1)N(Cc1ccc2c(c1)OCO2)C(=O)Cn1nnc2ccccc21` (stereo unspecified): -0.446 (inactive). The same measure for `CCn1c(=N)n(CC(=O)c2cccc(OC)c2)c2ccccc21`: -6.64 (active). As for `COc1ccc(OCC(=O)N2CCOCC2)cc1`, the B-score is -0.0545 (inactive). For `C=C(C)Cn1c(N2CCN(CC)CC2)nc2c1c(=O)[nH]c(=O)n2C`, the B-score is 0.423 (inactive). The same measure for `CCC(C)(C(=O)NC1CCCC1)N(C(=O)CNC(C)=O)c1ccc(C)cc1` (stereo unspecified): 0.0894 (inactive); for `CCOC(=O)c1c(NC(=O)c2ccc(Br)o2)sc2c1CCCC2`: 0.689 (inactive). Then `c1ccc2[nH]c(-c3nc4ccccc4[nH]3)nc2c1`, with 0.625 (inactive); and `CCCCN(C)C(=O)c1ccc2c(c1)N(CC)C(=O)c1ccccc1S2(=O)=O`, with -2.44 (active); and `O=C(Nc1ccccc1F)C1C2C=CC3(O2)C1C(=O)N(c1cccnc1)C3C(=O)NC1CCCCC1` (stereo unspecified), with 0.728 (inactive).

As to `COCc1[nH]nc2c1C(C1C=CCCC1)C(C#N)=C(N)O2` (stereo unspecified), the B-score was 0.327 (inactive). For `CCOC(=O)C1CCN(C(=O)C2CCN(S(=O)(=O)c3c(C)noc3C)CC2)CC1`, the B-score was 0.0324 (inactive).

Regarding `CCOC(=O)C1CCN(c2ncnc3c2oc2ccc(Br)cc23)CC1`, the B-score is 1.09 (inactive). The same measure for `COc1ccccc1N1CCN(C(=O)c2ccc(S(=O)(=O)N3CCCCC3)cc2)CC1`: -1.54 (inactive); for `O=C(O)c1ccc(-n2cccc2)cc1O`: -0.249 (inactive). The same measure for `CCOc1ccc(-c2nnc(-c3ccco3)o2)cc1`: 0.158 (inactive); for `COc1ncnc2c1N=C1CC(C)(C)CC(N)=C1S2`: -3.02 (active). Then `C=CCn1c(=S)[nH]c2nc3c(cc2c1=O)COC(C)(C)C3`, with -2.69 (active); and `OC(COc1ccccc1)Cn1cc(Br)cn1` (stereo unspecified), with -0.268 (inactive); and `COc1ccc(S(=O)(=O)NC(CC(=O)NCc2ccccc2OC)c2ccco2)cc1` (stereo unspecified), with -0.297 (inactive).

For the molecule `CCC(=O)Nc1sc(C(=O)N2CCCCC2)c(C)c1C#N`, the B-score is -0.552 (inactive). The same measure for `CSc1nnc2c(n1)OC(c1ccsc1)N(C(C)=O)c1ccccc1-2` (stereo unspecified): -8.49 (active). Turning to `Cc1ccsc1-c1nc(CSCC(=O)NCCN2CCCC2)c(C)o1`, the B-score was -4.42 (active).

For the molecule `CC1(C)Cc2c(sc3nc4n(c(=N)c23)CCCCC4)CO1`, the B-score is -2.66 (active). As to `O=S(=O)(O)c1nc2ccccc2n1Cc1ccc(Cl)cc1`, the B-score is 0.456 (inactive). For the molecule `CC(C)OCCCNc1ncnc2c1[nH]c1ccc(F)cc12`, the B-score was -5.34 (active).

Regarding `Cc1cccn2c(=O)c3cc(C#N)c(=O)n(CCCN4CCOCC4)c3nc12`, the B-score is -0.356 (inactive).

Consider `CCCN(CCC)CCNC(=O)c1cc2c(C)nc3ccccc3c2o1`, for which the B-score was 0.00891 (inactive). The same measure for `Cc1cc(=O)n2nc(N3CCCC(C(=O)N4CCN(C)CC4)C3)sc2n1` (stereo unspecified): -0.192 (inactive); for `CCC1=C(C(=O)OC)C(c2cc(OC)ccc2OC)C(C#N)=C(N)O1` (stereo unspecified): 0.513 (inactive). Regarding `Cc1cc(C(=O)COC(=O)c2cccs2)c(C)n1-c1c(C)n(C)n(-c2ccccc2)c1=O`, the B-score is -1.28 (inactive). The same measure for `Cc1ccccc1Cn1c(=O)[nH]c2ccccc21`: -1.7 (inactive).

As to `O=C(c1ccco1)N1CCN=C1SCc1cccc(Cl)c1`, the B-score is -2.85 (active).

As for `CCOC(=O)N1CCN(C(=O)C2CCCN(c3ncnc4c3sc3cccc(F)c34)C2)CC1` (stereo unspecified), the B-score was -6.95 (active).

`CSCCC(NC(N)=O)C(=O)N(C)CC(=O)Nc1ccc(C)cc1` (stereo unspecified): the B-score was -0.414 (inactive).

Regarding `CCOC(=O)c1c(C)[nH]c(C(=O)NCc2ccccc2OC)c1C`, the B-score is -0.312 (inactive).

Regarding `CCOC(=O)N1CCN(CC(=O)Nc2cc(C)nn2-c2nc3ccccc3s2)CC1`, the B-score is -2.41 (active). The same measure for `CCCOc1ccc(C2c3c(oc4cc(C)c(C)cc4c3=O)C(=O)N2CCCN2CCOCC2)cc1` (stereo unspecified): -2.07 (inactive); for `O=S(=O)(O)c1nc2ccccc2n1Cc1ccc(Cl)cc1Cl`: 0.452 (inactive). Then `CC(C)(C)c1cc(CN2CCN(CCC#N)CC2)cc(C(C)(C)C)c1O`, with -3.57 (active); and `N#Cc1c2c(c(-c3ccccc3)[nH]c1=O)CCCC2`, with -0.0345 (inactive); and `Cc1cccc(C)c1NC(=O)N1CC=C(n2c(=O)[nH]c3ccccc32)CC1`, with 0.257 (inactive). The same measure for `c1ccc(-n2ncc(-c3nn[nH]n3)n2)cc1`: 2.54 (inactive); for `N#Cc1c2c(c(N3CCN(CCO)CC3)n3c1nc1ccccc13)CCCC2`: -0.206 (inactive). On to `Cc1coc2c(O)cc3c(c12)OC1(N2CCCCC2)C(=O)NCCCC31` (stereo unspecified), for which the B-score was 0.313 (inactive).

As to `Cn1cc(S(=O)(=O)N2CCC(Cc3ccccc3)CC2)c(=O)n(C)c1=O`, the B-score is 1.21 (inactive).

`Cc1cc(C)c(C#N)c(SCc2[nH]nc3c2C(c2ccccc2)C(C#N)=C(N)O3)n1` (stereo unspecified): the B-score was 0.363 (inactive). For the molecule `CCCCCC(=O)Nc1ccc2oc(-c3ccncc3)nc2c1`, the B-score was 0.442 (inactive). Then `CCCCOCCCNC(=O)c1ccccc1OCC`, with 0.466 (inactive); and `COc1cc(-c2nc(S(=O)(=O)c3ccc(Cl)cc3)c(N(C)C)o2)cc(OC)c1OC`, with 0 (inactive); and `CCOC(=O)Cn1c(SC)nc2sc3c(c2c1=O)CC(C)(C)OC3`, with -0.00652 (inactive). Then `CCOc1ccc(CN(Cc2ccco2)C(c2cccs2)c2nnnn2C(C)(C)C)cc1` (stereo unspecified), with -0.0188 (inactive); and `Cc1ccc(-c2csc3nnc(SCC(=O)NCc4ccco4)n23)cc1`, with -10.4 (active).

Regarding `COc1ccc(OCC(=O)OCCN(C)C)cc1`, the B-score was 0.389 (inactive). Then `CCOC(=O)N1CCN(C(=O)C2CCN(c3ncnc4c3sc3cccc(F)c34)CC2)CC1`, with -6.68 (active); and `COCCNc1nc(-n2nc(C)cc2C)nc2sc3c(c12)CCCC3`, with -0.584 (inactive); and `Cc1ccc2cc3cc(C(=O)N4CCCCCC4)oc3nc2c1`, with -0.434 (inactive). As for `CCOC(=O)N1CCC(Nc2c(NCCN3CCN(c4cccc(Cl)c4)CC3)c(=O)c2=O)CC1`, the B-score is 0.00829 (inactive). The same measure for `COc1ccc(N2C(=O)CC(N3CCC(C(N)=O)CC3)C2=O)cc1` (stereo unspecified): -0.21 (inactive); for `COC(CCN(C)C)(c1ccccc1)c1ccccc1`: -11.2 (active); for `COC(=O)c1cc(Cl)c(NC(=O)c2ccco2)cc1OC`: 0.0739 (inactive).

These data come from PubChem BioAssay AID628 (Vanderbilt High Throughput Screening Facility, 2007).
